Assay results: PubChem BioAssay
A number with no mark means an inactive call. How the calls were made is not given here.

target: Pantothenate synthetase (Mycobacterium tuberculosis (strain ATCC 25618 / H37Rv)) (UniProt P9WIL5); experiment: Recombinant Mtb pantothenate synthetase (PanC) inhibitors, coupled enzyme, confirmatory (AID 375); conditions: coupled enzyme assay; at 10 µM, active compounds read high;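 further: 0% = full reaction with vehicle and 100% = no enzyme background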
Sequence (P9WIL5 whole entry, looked up): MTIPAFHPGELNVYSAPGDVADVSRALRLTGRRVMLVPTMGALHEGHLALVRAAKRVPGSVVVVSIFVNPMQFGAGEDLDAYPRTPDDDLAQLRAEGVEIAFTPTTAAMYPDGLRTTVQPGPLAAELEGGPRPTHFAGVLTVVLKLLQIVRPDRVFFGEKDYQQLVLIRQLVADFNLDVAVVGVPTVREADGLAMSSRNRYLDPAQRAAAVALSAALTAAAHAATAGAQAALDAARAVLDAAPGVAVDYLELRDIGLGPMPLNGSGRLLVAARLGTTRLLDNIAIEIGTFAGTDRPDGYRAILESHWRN

SMILES	inhibition [%]
Cc1ccccc1NC(=O)Cc1nnc(SCC(=O)N2CCN(c3ccccc3)CC2)n1C	4
COC(=O)COc1cccc(NC(=O)COc2ccccc2)c1	2
COC(=O)c1cc(OC)c(OC)cc1NC(=O)CC1CCCCC1	1
COc1ccccc1S(=O)(=O)Cc1ccc(C(=O)NCCN2CCCCCC2)o1	0
CCCNC(=O)Nc1ccccc1C(=O)Nc1ccc(OC)cc1	2
CN(C)c1ccc(C2C3=C(CCCC3=O)OC3=C2C(=O)CCC3)cc1	0
CCc1n[nH]c2c1C(=O)CC(C)(C)C2	2
COc1ccc(-c2noc(CSc3nc(N)c(-c4ccccc4)c(=O)[nH]3)n2)cc1OC	9
CCSc1nc2c(c(=O)n(C)c(=O)n2C)n1Cc1ccc(Cl)cc1	4
CC(C)CCNC(=O)NC(=O)CSc1nnc(-c2ccccc2F)n1N	0
CCOC(=O)C1=C(CS(=O)(=O)c2ccc(F)c(C)c2)NC(=O)NC1c1ccc(O)c(O)c1 (centres undefined)	7
O=C(NCCCn1ccnc1)c1csc2ccccc12	7
CCCN(CCC)C(=O)C(CCC(=O)O)NC(=O)c1ccccc1 (centres undefined)	0
O=C(CCN1C(=O)c2ccccc2C1=O)NCCN1CCOCC1	0
CCCCCCC(c1c(C)n(C)n(-c2ccccc2)c1=O)c1c(C)n(C)n(-c2ccccc2)c1=O	0
O=S(=O)(c1ccc(-c2csc(-c3cccnc3)n2)cc1)N1CCCCC1	5
COc1ccc(C(C)N2CC34C=CC(O3)C(C(=O)OCC(C)C)C4C2=O)cc1 (centres undefined)	9
Cc1cn(C2CC3OCC3O2)c(=O)[nH]c1=O (centres undefined)	0
CCc1cccc(NC(=O)C2CCCN(S(=O)(=O)c3c(C)[nH]c(=O)[nH]c3=O)C2)c1 (centres undefined)	4
Cc1ccc(-c2noc(CCC(=O)NCCc3ccccc3Cl)n2)cc1	1

SMILES	inhibition [%]
O=C1N2c3ccccc3CCc3cccc(c32)C1(O)C(F)(F)F (centres undefined)	0
Nc1nnnn1/N=C/c1ccccn1	0
CCC(C)(C)NC(=O)C(c1ccco1)N(C(=O)Cn1nnc2ccccc21)c1ccc2c(c1)OCO2 (centres undefined)	0
CC(=O)n1nc(-c2ccco2)nc1SCc1ccccc1	0
FC(F)(F)c1ccc(Sc2nnc(-c3cccs3)n2CC2CCCO2)nc1 (centres undefined)	0
COc1cccc(C(=O)Nc2cc(C)c3c(=O)oc4ccccc4c3n2)c1	0
COc1cc2c(cc1OC)CN(Cc1nc3ccsc3c(=O)[nH]1)CC2	6
COc1ccccc1CNC(=O)C1CCC(CNc2c(N3CCOCC3)c(=O)c2=O)CC1 (centres undefined)	0
CCOc1ccc(C(=O)Cc2ccc3oc(C(=O)O)cc3c2)c(O)c1	7
c1ccc(C2(Cn3ccc4ccccc43)OCCO2)cc1	0
COc1ccc(NC(=O)CCc2nc(-c3ccccc3F)no2)cc1	0
CCn1c(CCNC(=O)c2ccc(OC)c(OC)c2)nc2ccccc21	3
Cc1ccccc1OCC(O)CN (centres undefined)	0
Clc1cccc(Nc2c3c(nc4ncnn24)CCC3)c1	0
CCOc1ccc(C(c2nnnn2Cc2ccccc2)N2CCN(C(=O)c3ccco3)CC2)cc1 (centres undefined)	2
FC(F)(F)c1cc(-c2ccco2)nc(-n2nnc3ccccc32)n1	0
Cc1ccc(-n2ncc3c(Nc4c(C)n(C)n(-c5ccccc5)c4=O)ncnc32)c(C)c1	10
CCN1C(=O)CC(N2CCC(Nc3ccc(F)cc3)CC2)C1=O (centres undefined)	0
CN(C)c1ccc(NC(=O)c2ccncc2)c2ccccc12	6
